Results on 40 compounds are retold here after PubChem BioAssay (NCI).

The structures appear in SMILES notation. About 83,000 compounds went through this panel and 20% of them were active in at least one assay; those are over-represented in the sample as a whole.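 Cells were grown in 96-well plates and exposed to the test compound at a single concentration for 48 hours; results are reported as percent growth, with values below 10 considered active.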 Unmarked numbers belong to inactive results. The source made the active and inactive calls.

This experiment has as its system CCRF-CEM leukemia. The experiment can be described thus: NCI-60 one-dose screen, 48 h (100 = growth as untreated, 0 = no growth, -100 = all killed). As to conditions: 10 µM unless noted.
As to `O=C1C(Cl)=C(NCCCCCCNC2=C(Cl)C(=O)c3ccccc3C2=O)C(=O)c2ccccc21`, the growth was 97.3%. As for `CCCC/C=C/[C@@H]1C[C@H]1CCO`, the figure is 101%. As to `C=C(C)[C@@H]1CC[C@]2(CO)CC[C@]3(C)[C@H](CC[C@@H]4[C@@]5(C)CC[C@H](NCO)C(C)(C)[C@@H]5CC[C@]43C)[C@@H]12`, the growth is -9.15% (active). With `Cc1cccc(/C=C/c2c(C(=O)/C=C/c3ccccc3)c(C)nc3ccccc23)c1` the figure was 6.17% (active); with `Cc1ccc(-c2nc(N3CCCNCC3)c3oc(-c4ccc(C)cc4)nc3n2)cc1`, -72.1% (active). With `Cc1sc2nc(NCCc3c[nH]c4ccc(Cl)cc34)[nH]c(=O)c2c1C` the figure was 33.9%; with `COc1ccc(OC)c(Nc2nnc(-c3ccc(O)c(OC)c3)o2)c1`, 88.6%; with `COc1ccccc1NC(=O)N=Nc1c(O)[nH]c2ccccc12`, 89.9%. For `Nc1nc2ccccc2c2c1S(=O)(=O)c1ccc(Cl)cc1C2=O`, the growth is -10.3% (active). Consider `Nc1n[nH]c2cccc(C#Cc3cccc(C(=O)Nc4cc(C(F)(F)F)cc(C(F)(F)F)c4)c3)c12`, for which the growth was 12.1%. For `CS(=O)(=O)Nc1cc(-c2ccc3ncnc(Nc4ccc5c(cnn5Cc5ccc(F)cc5)c4)c3c2)cnc1Cl`, the growth was 31.2%. For `Fc1cc2c(cc1Cl)N(c1ncnc3ccc(-c4ccc5n[nH]nc5c4)cc13)CC2`, the growth is 92.9%. `CCN1C(=S)N(c2ccccc2)C2NC(=S)N(/N=C/C=C/c3ccccc3OC)C21` (stereo not given): the growth is 9.27% (active). With `O=c1c2cccc3c(N4CCCC4)ccc(c32)c2nc3ccccc3n12` the figure was 53.7%; with `OB1OCc2cc(/C=C/c3cccc(C(F)(F)F)c3)ccc21`, 7.57% (active). For `O=C(/C=C/c1ccccc1)Nc1ncc(Cc2ccccc2Cl)s1`, the growth was 15.9%. As for `CN(C)CCNC(=O)c1ccc(-c2nc3ccc4[nH]ncc4c3c3c2C2CCC3C2)cc1` (stereo not given), the figure is 6.57% (active); as for `COC12C=C/C(=C(/C(=O)OCc3ccncc3)C(=O)CCCCCCCCC3(OC)C=C/C(=C(/C(=O)OCc4ccncc4)C(=O)CCCCCCCC1)O3)O2`, -14.8% (active). For the compound `O=C(/C=C/c1cccc(Cl)c1)c1cccc(OCCCOc2cccc(C(=O)/C=C/c3cccc(Cl)c3)c2)c1`, the growth is 98.1%. As to `CCn1c(SCC(=O)N/N=C(\C)c2ccc(Cl)cc2)nc2c1c(=O)n(C)c(=O)n2C`, the growth is 99.6%. On to `Cc1ccc(C[P+](c2ccccc2)(c2ccccc2)c2ccccc2)cc1`, for which the growth was 9.9% (active). As for `Clc1ccc2c(NC3CCC(N4CCOCC4)CC3)ccnc2c1` (stereo not given), the figure is 85.5%. As for `Cc1ccc(C2=Nc3c(N)ncnc3NC(c3cccc(Nc4ccnc5cc(C(F)(F)F)ccc45)c3)C2)cc1` (stereo not given), the growth was 4.56% (active). With `COc1ccc(-c2noc(C(=O)O)c2-c2cc(OC)c(OC)c(OC)c2)cc1` the figure was 7.85% (active); with `CCOC(=O)c1nn(-c2ccc(S(N)(=O)=O)cc2)c2nc(C)cc(=O)n12`, 105%; with `CCSC(SCC)c1ccc(Cl)cc1`, 108%. With `CSc1nc2ccccc2cc1/C=C1/C=C(c2ccccc2)NC1=O` the figure was 68.8%; with `COC1/C=C/OC2(C)Oc3c(C)c(O)c4c(O)c(c(/C=N/Nc5ccc([N+](=O)[O-])cc5[N+](=O)[O-])c(O)c4c3C2=O)NC(=O)C(C)=C/C=C/C(C)C(O)C(C)C(O)C(C)C(OC(C)=O)C1C` (stereo not given), 6.19% (active).

In the case of `O=C1C(Cl)=C(Nc2ccc(S(=O)(=O)N3CCOCC3)cc2)C(=O)c2ccccc21`, the growth is 6.98% (active). With `c1csc(-c2ccc(CNc3c4ccccc4nc4ccccc34)cc2)c1` the figure was 2.57% (active); with `Nc1ncc(-c2ccc3ncnc(Nc4cccc(Cl)c4)c3c2)cn1`, 40.5%; with `CCOC(=O)C#Cc1c(C(=O)OCC)nnn1Cc1ccc([N+](=O)[O-])cc1`, -21.3% (active). With `O=C(CSc1nc2ccc([N+](=O)[O-])cc2[nH]1)Nc1ccc([N+](=O)[O-])cc1` the figure was 16.8%; with `CC(C)(Sc1cc(C(C)(C)C)c(OC(=O)CCCC(=O)O)c(C(C)(C)C)c1)Sc1cc(C(C)(C)C)c(OC(=O)CCCC(=O)O)c(C(C)(C)C)c1`, 37.8%. As to `O=C(N(c1ccccc1)c1ccccc1)n1cc(I)c2nc(Cl)nc(Cl)c21`, the growth is 4.32% (active). With `NC(=O)CSc1oc(-c2ccccc2)nc1S(=O)(=O)c1ccc(Br)cc1` the figure was 110%. As for `COc1ccc(/C=C/C(=O)c2cc3c(N)c(C(=O)Nc4cccc5ccccc45)sc3nc2C)cc1`, the figure is 33.6%; as for `Nc1ncnc2c1c(-c1cccc(Cl)c1)nn2CC(=O)N1CCOCC1`, 102%. For the compound `CC(=O)O[C@H]1CC2CCC3C(CC[C@@]4(C)C3C[C@H]([N+]3(C)CCCCC3)[C@@H]4OC(C)=O)[C@@]2(C)C[C@@H]1N1CCCCC1` (stereo not given in full), the growth is 103%. With `c1ccc(Cn2cc3c(c2)-c2oncc2CC3)cc1` the figure was 6.94% (active).
